Screening data (PubChem BioAssay)
Most compounds without a hit are left out; they make up all but 6.5% or so of the library.
VACV Venus inh = inhibitors of vaccinia virus (Venus reporter). Vaccinia virus Venus reporter expression, fluorescence. 330,000 tested, 0.46% active. Potency, µM (highest dose often 36.5 µM), for the others: at the top dose activity change, negative = inhibition, most hits filed as inhibitors; calls by dose curve; tested in A549 cells; further: potency means the concentration at half of the fitted maximal effect; nearly all actives have a fitted effect of over 30% in size
Lassa entry inh = blocks Lassa virus binding to or entry into cells | Lassa virus pseudotype entry inhibition, cell reporter | Potency, µM (titrated, usually from 37.9 µM), without a hit: at the highest dose activity change, negative = inhibition, usual class: inhibitors | 300,000 tested, 1.2% active; calls by dose curve; tested in HEK293 cells; further: potency means the concentration at half of the fitted maximal effect; nearly all actives have a fitted effect of over 50% in size
Vaccinia mCherry = inhibitors of vaccinia virus infection (mCherry reporter signal). Vaccinia virus mCherry reporter infection, fluorescence. Potency, µM (doses to about 36.5 µM), for inactives: at the top dose activity change, negative = inhibition, hits mostly inhibitors. 310,000 tested, 0.63% active; calls by dose curve; tested in A549 cells; further: potency means the concentration at half of the fitted maximal effect; nearly all actives have a fitted effect of over 35% in size
HCMV antiviral = blocks human cytomegalovirus replication. HFF cells, HCMV-luciferase reporter, 72 h; stronger effect = lower value. activity change, negative = inhibition, % at 57.5 µM. 410,000 tested, 4.5% active. AID 1259415; in the data active means activity change below about -60%; inconclusive means no clear call, values can overlap the other calls; inactive means above about -39%
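Two-dose cell screen: HFF monolayers treated with compounds and infected with luciferase-expressing HCMV at 1 PFU/cell, 72 h at 37C, then lysed for luciferase measurement.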
MARV entry inh = Marburg virus entry inhibition | Marburg virus pseudotyped entry inhibition, cell reporter | Potency, µM (highest dose often 37.8 µM), inactives show at the top dose activity change, negative = inhibition, most hits filed as inhibitors | 300,000 tested, 1.8% active; calls by dose curve; tested in HEK293 cells; further: potency means the concentration at half of the fitted maximal effect
FMDV antiviral = antivirals against foot and mouth disease virus | FMDV antiviral cell-based qHTS | Potency, µM (series often up to 57.9 µM), without a hit: at the highest dose activity change, negative = inhibition, hits mostly inhibitors | 410,000 tested, 1.2% active; calls by dose curve; tested in HEK293T cells; further: read-out not given here; potency means the concentration at half of the fitted maximal effect; nearly all actives have a fitted effect of over 45% in size
* marks the source's active call; other numbers are inactive results; i = inactive; ? = inconclusive; · = no result shown; + = active, no number; ! = not confirmed by another sample; [ ] = another dose, or the depositor's remark. On the % scale 0 is the no-effect control and ±100 the full control effect.

SMILES	VACV Venus inh	Lassa entry inh	Vaccinia mCherry	HCMV antiviral	MARV entry inh	FMDV antiviral
O=S(=O)(c1ccc(-c2csc(-c3cccnc3)n2)cc1)N1CCCC1	·	24%	·	?	1%	-4%
CCOc1ccc(-c2nonc2NC(=O)c2ccc(C)cc2)cc1OCC	-7%	13%[46.1 µM]	-2%	-8	?	6%
COc1ccccc1-c1nnc(NC(C)=O)s1	-6%	-26%	i	35	-9%	6%
COc1ccc(-c2nnc(SCC(=O)Nc3cc(OC)ccc3OC)nc2-c2ccc(OC)cc2)cc1	-15%	-6%[46.1 µM]	-10%	18	·	-12%
COC(=O)CC#C[C@H](C)[C@@H](NS(=O)(=O)c1ccc(C)cc1)C1CCCCC1	·	·	·	-27	·	·
Cc1ccc(C)c(NC(=S)NC(NC(=O)Cc2cccc3ccccc23)C(Cl)(Cl)Cl)c1 (configuration not stated)	?	7.9µM*	?	-98*	13µM*	-22%
CCN(Cc1ccccc1)S(=O)(=O)c1ccc(C(=O)N2CCN(c3nc4ccccc4s3)CC2)cc1	-23%	0%	-22%	-66*	?	10µM*
COc1cc(/C=N\NC(=O)c2ccc(Cn3nc([N+](=O)[O-])c(Cl)c3C)o2)ccc1O	18µM*	-1%	·	54	8%[46.1 µM]	0%
Cc1ccc2[nH]c3nc(CCCn4ccnc4-c4ccccc4)nnc3c2c1	·	·	·	·	4%[14.2 µM]	·
Cc1ccc(S(=O)(=O)Nc2cc(C(=O)NCCN(C)C)ccc2N2CCCC2)cc1	·	·	·	-22	·	23%
CN(C)C(=O)c1ccc(-c2nc(N(C)C)c3ccccc3n2)cc1	0%	·	i	·	·	57%
CN(C)CC1CCCCC1OC(=O)c1ccc(Br)cc1 (configuration not stated)	-7%	-7%	-5%	47	-23%[46.1 µM]	-15%
CC(CC(=O)Nc1cccc(S(=O)(=O)N2CCCCC2)c1)c1ccccc1 (configuration not stated)	·	·	·	24	·	-11%
COc1ccccc1N(C)S(=O)(=O)c1ccc(C(=O)Nc2ccncc2)cc1	-18%	-20%	i	?	?	32µM*
Cc1c(C(=O)N2CCC(C)CC2)oc2ccc3c(c12)C(O)CC1(CCCCC1)O3 (configuration not stated)	-26%[7.34 µM]	·	-4%[7.34 µM]	-70*	·	5%
COc1ccc(N/N=C(\C=N\O)C(=O)c2ccc(OC)cc2)cc1	?	2.8µM*	-23%	-11	?	-1%
O=[N+]([O-])c1ccc(O)c(-c2ccnc3cc(-c4ccccc4)nn23)c1	?	?	?	-78*	-15%[46.1 µM]	?
C[C@H]1NS(=O)(=O)c2cccc(Cl)c2O[C@@H]1c1ccccc1	·	·	·	1	·	·
COc1cccc(-c2nc(NC3CCCC3)c3ccccc3n2)c1O	·	·	·	·	·	28µM*
COc1ccc(-n2cc(-c3ccc(OC(F)F)cc3)[n+]3c2CCCCC3)cc1	·	·	·	-85*	·	?
Nc1ccc(/C=C/c2cc(Cl)nc3ccccc23)cc1	-14%	·	-5%	·	·	·
CCOc1ccc(CCNC(=O)CCCn2nc(C)c3c(C)n(-c4ccccc4)nc3c2=O)cc1	·	·	·	?	·	-15%
Cc1cccc(Cn2nnc3c(=O)[nH]c(C4CCCN(C(=O)c5ccc(C(C)(C)C)cc5)C4)nc32)c1 (configuration not stated)	-6%	-15%[46.1 µM]	-19%	-70*	?	?
CCOc1ccc(/C=C/c2nc(C#N)c(NC3CCCCC3)o2)cc1	-17%	-21%[46.1 µM]	-12%	?	-12%[46.1 µM]	-15%
CC(=O)N1CCc2cc(S(=O)(=O)NCCC(=O)NCCc3ccc(Cl)cc3)ccc21	·	·	·	-75*	·	?
SMILES	VACV Venus inh	Lassa entry inh	Vaccinia mCherry	HCMV antiviral	MARV entry inh	FMDV antiviral
O=C(Nc1ccccc1)Nc1ccc(Cl)c(S(=O)(=O)N2CCOCC2)c1	-21%	-21%[46.1 µM]	i	-62*	?	?
COC(=O)[C@]12CCCCC=C1N(Cc1ccc(Cl)cc1Cl)C(=O)[C@H](CC(=O)NCc1ccc(OC)c(OC)c1)C2	-24%	·	-11%	-70*	·	32µM*
c1ccc(CSc2nc3ccccc3[nH]2)cc1	-2%	?	-13%	57	?	17%
COCCN(C(=O)c1csnn1)C(C(=O)NC1CCCCC1)c1ccc(Cl)cc1 (configuration not stated)	-16%	?	i	-99*	?	12%
CC(C)(C)Nc1ncnc2sc(-c3ccccc3)cc12	·	·	·	-73*	·	?
O=c1[nH]c(-c2ccccn2)nc(C(F)(F)F)c1Br	-17%	?	11µM*	25	?	-26%
O=C(CNC(=O)c1ccco1)OCC(=O)c1ccc(Cl)cc1	·	·	·	-20	·	-6%
CCSc1ncc(Cl)c(C(=O)N(Cc2ccccc2Cl)C2CCS(=O)(=O)C2)n1 (configuration not stated)	2%	7%[46.1 µM]	i	16	-11%[46.1 µM]	?
c1ccc(-c2nc3cc4ccccc4cc3[nH]2)nc1	-28%	2.2µM*	-18%	-20	?	-76%
CCC(NC(=O)c1ccc2nc(Cc3ccc(OC)cc3)oc2c1)c1ccncc1 (configuration not stated)	·	·	·	+	·	20µM*
O=C(COc1ccccc1C(=O)Nc1ccccc1)Nc1ccc(-c2ccccc2)cc1	-25%	·	-24%	·	·	·
CCCN1CCc2cc(O)cc3c2[C@H]1Cc1ccc(O)c(O)c1-3	-15%	-37%	-2%	-7	35µM*!	-14%
COc1ccc(C(CNC(=O)Cc2ccccc2Cl)N2CCCCC2)cc1 (configuration not stated)	-19%	-11%[46.1 µM]	-10%	-37	4µM*	-1%
CC(C)Oc1ccc(CNC(=O)c2ccc(CS(=O)Cc3ccccc3Cl)o2)cc1 (configuration not stated)	-6%	-29%[46.1 µM]	-15%	-16	·	?
CCC(=O)c1ccc(OCc2ccccc2)c(OC)c1	-14%	?	-20%	97	?	73%
